# Screening data deposited in PubChem BioAssay by National Center for Advancing Translational Sciences (NCATS).
# The list is not random: actives were taken first. Their share in the collection is about 9%.
# ALDH1A1 inh: blocks purified human ALDH1A1 activity; P00352; Purified ALDH1A1, NADH fluorescence, propionaldehyde substrate; Potency, µM (highest dose often 75.3 µM), for the others: at the highest dose activity, negative = inhibition, usual class: inhibitors; hit rate 7.3% among 220,000; AID 1030; active means well fitted inhibition curve with a large enough effect, not every such curve was filed as active; inconclusive means small, poorly fitted or top-dose-only effect, or another doubt; inactive means no such curve, though single readings can be large or run the other way;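 further: plate controls were no enzyme wells and a reference inhibitor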
# Target sequence (P00352 whole entry, looked up): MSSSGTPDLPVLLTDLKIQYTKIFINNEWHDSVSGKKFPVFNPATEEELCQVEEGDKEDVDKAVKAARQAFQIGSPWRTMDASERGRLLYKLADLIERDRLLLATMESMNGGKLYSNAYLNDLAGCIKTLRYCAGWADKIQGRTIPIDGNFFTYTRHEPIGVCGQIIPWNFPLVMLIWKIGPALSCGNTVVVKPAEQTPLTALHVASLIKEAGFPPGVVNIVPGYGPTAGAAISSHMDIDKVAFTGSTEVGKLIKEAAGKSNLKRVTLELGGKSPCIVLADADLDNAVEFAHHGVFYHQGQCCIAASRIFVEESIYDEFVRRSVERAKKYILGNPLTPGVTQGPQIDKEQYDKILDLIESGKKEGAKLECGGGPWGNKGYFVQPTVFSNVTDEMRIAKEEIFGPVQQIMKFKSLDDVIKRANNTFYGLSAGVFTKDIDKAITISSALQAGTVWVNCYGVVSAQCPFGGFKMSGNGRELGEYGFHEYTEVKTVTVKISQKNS
# HPGD inh: blocks human HPGD enzyme activity; Potency, µM, without a hit: at the top dose activity change, negative = inhibition, actives largely listed as inhibitors; purified HPGD, NADH fluorescence kinetic, PGE2 substrate; P15428; AID 894; hit rate 4.3% among 150,000; active means well fitted inhibition curve with a large enough effect, not every such curve was filed as active; inconclusive means small, poorly fitted or top-dose-only effect, or another doubt; inactive means no such curve, though single readings can be large or run the other way; further: on the % scale 0 is the no-effect control and ±100 the full control effect
# Target sequence (P15428 whole entry, looked up): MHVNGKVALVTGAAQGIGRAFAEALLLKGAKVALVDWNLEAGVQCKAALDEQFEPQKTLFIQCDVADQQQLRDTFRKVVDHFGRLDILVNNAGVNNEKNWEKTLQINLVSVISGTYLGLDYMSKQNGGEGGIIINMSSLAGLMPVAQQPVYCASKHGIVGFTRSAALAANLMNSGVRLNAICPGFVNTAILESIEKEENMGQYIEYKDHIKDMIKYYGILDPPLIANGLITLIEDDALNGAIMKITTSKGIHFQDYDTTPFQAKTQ
#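 NADH formation kinetics: reaction with 30 uM PGE2 and 1 mM NAD+ (final), 20 nM enzyme, Tris-HCl pH 8 with Tween 20, after 15 min compound preincubation at room temperature. Fluorescence change, last versus first of five reads.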
# HttQ103 aggreg: reduces HttQ103-GFP aggregates in PC12 cells. PC12 HttQ103-GFP aggregates, Acumen cytometry, 40 h. Potency, µM (highest dose often 46.1 µM), for the others: top-dose activity change, negative = inhibition, most hits filed as inhibitors. hit rate 1.1% among 220,000. AID 1688; further: on the % scale 0 is the no-effect control and ±100 the full control effect; nearly all actives have a fitted effect of over 60% in size
#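 PC12 cells with ecdysone-inducible HTT exon1 Q103-GFP, induced by 100 nM tebufenozide, given compounds in a concentration series. GFP aggregates (1–25 um, 6 SD above background) counted in lysates by laser-scanning cytometry, 488 nm excitation.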
# LMNA splice mod: LMNA splicing modulation | HeLa LMNA splicing GFP/RFP minigene ratio, 48 h | Potency, µM (doses to about 46.1 µM), inactives show at the top dose ratio change, negative = inhibition, hits mostly inhibitors | hit rate 0.01% among 200,000 | AID 1487; active means well fitted inhibition curve with a large enough effect in the signal ratio, with a control signal flat, not every such curve was filed as active; inconclusive means small, poorly fitted or top-dose-only effect, or effect the other way, or a change in a side signal; the % refers to the signal ratio; further: on the % scale 0 is the no-effect control and ±100 the full control effect
#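 Read-out is the ratio of GFP to DsRed2 object intensity, acquired by 488 nm laser-scanning cytometry on HeLa lamin A-EGFP minigene reporter cells. Compound incubation 48 hrs at 37 °C in Opti-MEM with 2% FBS; DMSO 0.5% final.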
# Luc counter: Kinase-Glo luciferase inhibition (counter-screen). Q27757. Kinase-Glo luciferase, ATP luminescence, 8 min. Potency, µM (highest dose often 38.3 µM), without a hit: at the highest dose activity change, negative = inhibition, most hits filed as inhibitors. hit rate 0.28% among 200,000. AID 1379; further: on the % scale 0 is the no-effect control and ±100 the full control effect; nearly all actives have a fitted effect of over 60% in size
#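 Luminescence was the read-out, taken after 8-minute incubation at ambient temperature. Luciferase turned over luciferin with 10 uM ATP in imidazole pH 7.2 buffer containing KCl, MgCl2, Tween 20 and BSA.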
# HTT cytoprotect: Huntington cell model cytoprotection by ATP luminescence. Potency, µM (doses to about 56.4 µM), inactives show cytoprotection (ATP increase), usual class: activators. PC12 HTT-Q103 induced, cytoprotection, ATP luminescence, 40 h. hit rate 0.14% among 230,000; further: % of control where 0% means no effect; nearly all actives have a fitted effect of over 45% in size
#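 Compounds added alongside 100 nM tebufenozide, which induces toxic Q103 huntingtin exon 1-GFP in stable PC12 cells; surviving cells quantified by luminescent ATP measurement. Medium: phenol red-free DMEM, 5% equine and 5% calf serum.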
# Numbers without * were called inactive; ? = inconclusive; · = not tested or not shown; [ ] = another dose, or the depositor's remark. Unless noted, the call rests on the fitted dose curve; in most records, active means well fitted curve in the direction sought with a large enough effect; inconclusive means small, poorly fitted or top-dose-only effect, or another doubt; inactive means no such curve, though single readings can be large; an effect the other way counts as inactive or inconclusive. Potency means the concentration at half of the fitted maximal effect.
SMILES,ALDH1A1 inh,HPGD inh,HttQ103 aggreg,LMNA splice mod,Luc counter,HTT cytoprotect
CCCNS(=O)(=O)c1ccc(CCC(=O)Nc2ccc3c(c2)OCCO3)cc1,10µM*,-13.3%,16.1%,?,-2.1%,·
CCN(CC)C(=O)CSc1nc2ccc(NC(=O)CSc3nnc(N)s3)cc2s1,?,14.1µM*,?,-7.2%,0.4%,-33.1%
O=C(CSc1nccn1-c1cccc(Cl)c1)NC1CCCC1,-7.1%,15.8µM*,-16.5%,0.9%,-2.4%,0.8%
Cc1cccc(Cn2cnc3c(NS(C)(=O)=O)c(C)c(C)cc32)c1,-5.5%,4.0%,-2.0%,7.4%,2.5%,-16.3%
Cc1cc(C)c2[nH]c(=O)c(CN(Cc3nnnn3C3CCCC3)C3CCCCC3)cc2c1,17.8µM*,-8.2%,-3.0%,9.6%,-1.6%,4.8%[10 µM]
Cc1cccc(N2CCN(C(=S)c3ccc([N+](=O)[O-])cc3)CC2)c1,2.51µM*,7.94µM*,-8.9%,?,-0.9%,11.3%[10 µM]
Cc1nn(CCc2n[nH]c(=S)n2C2CCCCC2)c(C)c1Br,20µM*,25.1µM*,4.1%,8.1%,-2.3%,2.8%
c1coc(C2Nc3cccc4cccc(c34)N2)c1,25.1µM*,?,-8.9%,19.3%,-7.7%,-20.2%
O=C(CSc1ccccn1)Nc1ccc2c(c1)C(=O)c1ccccc1C2=O,25.1µM*,-9.5%,-14.0%,-7.1%,1.9%,-9.9%[10 µM]
COc1cccc(/C=N\n2c(C)nnc2C)c1OC,1.7%,-20.7%,-11.2%,-8.1%,-1.6%,-24.7%
CCOC(=O)c1ccccc1NC(=O)c1ccc(NS(C)(=O)=O)cc1,?,15.8µM*,-11.3%,-10.4%,-0.2%,5.0%[10 µM]
COc1ccc(S(=O)(=O)n2cnc3cc(C)c(C)cc32)cc1,?,-20.4%,?,?,0.5%,-2.6%
Cc1cc(C(=O)N2CCCC(CNS(=O)(=O)c3cccs3)C2)nn1C (configuration not stated),17.8µM*,·,-3.6%[9.22 µM],?,1.3%,3.7%[10 µM]
COC(=O)[C@@]1(Cc2ccccc2)[C@H]2c3cc(C(=O)N(C)C)n(CCO)c3C[C@H]2CN1C(=O)c1ccccc1,7.1%,-3.6%,·,·,0.3%,-43.7%
Cc1ccc(Oc2ccc(OCC(=O)NC(CC(C)C)C(=O)O)cc2)cc1 (configuration not stated),6.31µM*,·,-4.7%[9.22 µM],-13.1%[46 µM],4.1%,4.5%[10 µM]
CCOC(=O)N1CCC(NC(=O)C2CCN(C(=O)N3CC(C)Oc4ccccc43)CC2)CC1 (configuration not stated),?,-7.9%,10.2%,-4.8%,0.0%,12.0%
O=C(N/N=C\c1cccs1)c1sccc1-n1cccc1,?,·,1.5%,15.8%[46 µM],-2.4%,-62.1%
COc1ccc(Nc2nnc(SCc3cc([N+](=O)[O-])cc4c3OCOC4)s2)cc1,?,25.1µM*,3.6%,3.7%,-2.8%,17.6%
CCOC(=O)C1(Cc2ccccc2)CCN(CC2CC=CCC2)CC1 (configuration not stated),5.6%,·,20.3%[9.22 µM],-10.9%[46 µM],-0.6%,24.2%[10 µM]
CCc1c(C(=O)Nc2ccc(OC)cc2)[nH]c(C)c1C(C)=O,5.7%,-13.1%,-5.8%,?,-3.8%,-23.5%
CCN(CC)c1ccc2c(c1)oc(=O)c1c(Cl)cc(=O)oc12,2.24µM*,5.62µM*,12.6µM*,?,-1.5%,-39.7%
CC(C)N1CCN(Cc2ccc(-c3ccccc3Cl)o2)CC1CCO (configuration not stated),?,·,-16.5%[9.22 µM],9.8%[46 µM],-1.9%,-13.2%[10 µM]
O=C(Nc1nnc(-c2ccccc2Cl)o1)c1ccc(S(=O)(=O)N2CCCCCC2)cc1,11.7%,-12.2%,10µM*,?,0.9%,-64.8%
COc1ccc(C(=O)Nn2c(SCc3cccc([N+](=O)[O-])c3)nc3ccccc3c2=O)cc1,?,-18.9%,-12.0%,3.7%,-12.1%,-21.9%[10 µM]
COc1ccc(CNC(=O)Cn2c(=O)n3nc(-c4ccc(OC)cc4)nc3c3ccccc32)cc1,·,·,·,12.8%[46 µM],·,·
SMILES,ALDH1A1 inh,HPGD inh,HttQ103 aggreg,LMNA splice mod,Luc counter,HTT cytoprotect
COc1ccc(Oc2ncc3nc(C)c(=O)n(C[C@H]4CCCO4)c3n2)cc1,?,·,·,-0.3%,·,-8.7%
O=C1C=C(NCc2ccncc2)CC(c2ccccc2)C1 (configuration not stated),-10.9%,-4.4%,10.8%,-6.1%,14.1%,4.2%
O=C(CN1CCCN(Cc2ccc(F)cc2)S1(=O)=O)Nc1ccc2c(c1)OCCO2,·,·,·,-7.7%[46 µM],·,·
Cc1ccc(/C=C(/C#N)C(=O)NC(C)c2ccccc2)o1 (configuration not stated),14.1µM*,-19.8%,13.7%,2.4%,3.1%,-6.8%[10 µM]
CC(=O)N1CCN(C(=S)c2ccc([N+](=O)[O-])cc2)CC1,22.4µM*,31.6µM*,5.6%,-9.3%,6.2%,-3.5%[10 µM]
Cc1ccc(N2C(=O)CC(Sc3ccccc3C(=O)O)C2=O)c([N+](=O)[O-])c1 (configuration not stated),2µM*,·,5.3%[9.22 µM],?,3.7%,2.1%[10 µM]
COc1cc(OC)c(NC(=O)CCc2ccccc2)cc1Cl,-5.8%,15.8µM*,12.7%,13.3%,-1.4%,-15.8%
CC(=NCCN1CCNCC1)C1=C(O)CC(C)(C)CC1=O,25.1µM*,·,-14.8%,?,·,-26.7%
CCc1nc(NCCN2CCOCC2)c2oc3ccccc3c2n1,0.891µM*,-16.3%,-4.6%,6.3%,-3.1%,-19.7%[0.074 µM]
CC(=O)c1ccc(-c2ccccc2OC(F)(F)F)o1,?,·,-15.8%[9.22 µM],·,·,-23.4%[10 µM]
CCCCn1nnnc1SCC(=O)c1ccc(C)c(C)c1,7.94µM*,·,14.1%,?,·,0.2%[10 µM]
CC(C)(C)C1CCc2c(sc(NC(=O)C3CCCO3)c2C(N)=O)C1 (configuration not stated),?,-8.8%,?,17.8%,0.5%,-17.3%
CCOn1c(=O)c(-c2cccc([N+](=O)[O-])c2)[n+]([O-])c2ccccc21,?,?,-11.0%,-10.4%,1.8%,-6.1%[10 µM]
Cc1ccc(-c2nc(-c3ccccn3)no2)cc1Cl,-4.9%,-19.3%,-4.6%,-0.7%,11.2µM*,-95.7%
O=C(O)c1ccc(Cn2nnc3sc4c(c3c2=O)CCCC4)cc1,3.8%,·,3.4%[9.22 µM],1.7%[46 µM],-1.4%,-1.4%[10 µM]
Cc1cc2[nH]c(=O)c(=O)[nH]c2cc1S(=O)(=O)N1CCN(c2ccccc2F)CC1,·,·,·,-7.4%[46 µM],·,·
COc1cccc(-c2csc(N3CCN(C(=O)Nc4ccccc4Cl)CC3)n2)c1,22.4µM*,·,5.8%[9.22 µM],?,0.0%,15.2%[10 µM]
COc1ccc(NC(=O)CC2(CC(=O)O)CCCC2)cn1,?,·,12.4%,-12.8%[46 µM],5.1%,-18.2%
COc1ccc(CCN2C(=O)CC(N3CCN(c4ccccn4)CC3)C2=O)cc1OC (configuration not stated),25.1µM*,-11.7%,9.0%,2.0%,4.3%,6.1%
O=C(O)c1ccc(N/N=C/c2ccc(C(F)(F)F)cc2)cc1,?,·,20.0%,-2.1%[46 µM],1.1%,7.3%[10 µM]
Clc1ccccc1Cn1nnc2c(NCC3CC3)ncnc21,?,-22.1%,-14.8%,?,2.4%,-17.1%
COc1cc(-c2nnc(SCc3cc(=O)oc4cc(O)c(O)cc34)o2)cc(OC)c1OC,?,7.94µM*,?,?,-4.8%,-53.5%
